# Data as given in PMC4336329 (PLoS ONE, 2015).
# The campaign covered roughly 310,000 compounds. About 14,000 (4.5%) showed an effect of 50% or more. The effect is printed as a negative number. The sample as a whole holds a higher share of strong results than the screen did.
# Target: human ether-à-go-go-related gene (hERG) potassium channel (human, UniProt Q12809)
# Test: primary screen, population patch clamp on CHO cells stably expressing hERG; higher = less effect of the substance
# 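Also: peak tail current of the secondary pulse compared with the same well before compound.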
# human ether-à-go-go-related gene (hERG) potassium channel, sequence (Q12809 whole entry, looked up): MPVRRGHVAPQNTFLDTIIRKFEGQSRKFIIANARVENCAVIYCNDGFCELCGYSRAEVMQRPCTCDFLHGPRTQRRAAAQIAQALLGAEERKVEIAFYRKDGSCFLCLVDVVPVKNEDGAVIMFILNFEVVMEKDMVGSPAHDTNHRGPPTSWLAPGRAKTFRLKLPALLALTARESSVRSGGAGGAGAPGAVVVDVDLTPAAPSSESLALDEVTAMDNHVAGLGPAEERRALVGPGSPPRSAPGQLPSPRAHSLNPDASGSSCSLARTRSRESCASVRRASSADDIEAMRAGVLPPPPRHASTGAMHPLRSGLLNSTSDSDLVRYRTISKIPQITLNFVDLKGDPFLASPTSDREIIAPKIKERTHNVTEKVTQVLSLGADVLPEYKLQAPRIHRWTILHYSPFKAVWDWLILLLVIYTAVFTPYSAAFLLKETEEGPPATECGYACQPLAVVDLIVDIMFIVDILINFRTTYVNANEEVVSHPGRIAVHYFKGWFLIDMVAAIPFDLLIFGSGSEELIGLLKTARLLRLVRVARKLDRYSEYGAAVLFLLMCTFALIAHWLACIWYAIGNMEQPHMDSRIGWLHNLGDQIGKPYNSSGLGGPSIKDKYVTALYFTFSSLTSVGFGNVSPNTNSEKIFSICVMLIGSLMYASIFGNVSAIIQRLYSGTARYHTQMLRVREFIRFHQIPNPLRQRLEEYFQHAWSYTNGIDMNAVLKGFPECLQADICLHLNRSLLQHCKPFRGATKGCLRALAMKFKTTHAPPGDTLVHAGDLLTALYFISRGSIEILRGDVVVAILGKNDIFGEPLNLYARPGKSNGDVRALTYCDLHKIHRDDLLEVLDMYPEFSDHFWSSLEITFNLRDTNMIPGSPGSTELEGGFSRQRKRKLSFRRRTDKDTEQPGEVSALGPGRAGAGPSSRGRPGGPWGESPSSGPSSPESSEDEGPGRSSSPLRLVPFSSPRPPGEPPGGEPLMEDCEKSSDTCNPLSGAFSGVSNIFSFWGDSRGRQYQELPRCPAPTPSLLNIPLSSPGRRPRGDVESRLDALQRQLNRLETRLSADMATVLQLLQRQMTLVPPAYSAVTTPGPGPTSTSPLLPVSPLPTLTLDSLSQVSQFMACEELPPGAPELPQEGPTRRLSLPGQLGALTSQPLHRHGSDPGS
row,SMILES,"hERG current change (%, negative = inhibition) at 10uM [%]"
1,C[NH+](C)CC(C)(C)CNS(=O)(=O)c1ccc(Cl)c(Cl)c1.[Cl-],4.29
2,COc1ccc(OC)c(N/C(N)=N/c2nc(C)cc(C)n2)c1,-50.1
3,COc1ccc(CN2CCN(C(=O)c3cc(C4CC4)nn3-c3ccccc3)CC2)cc1F,-48.6
4,CC12CCC(C(=O)Nc3ccc(Br)cn3)(OC1=O)C2(C)C (centres unmarked),7.13
5,O=C(CN1CCN(c2ccc(F)cc2)CC1)NCc1ccc(F)cc1,-43.9
6,O=C(O)C12C[C@H]3C[C@@H](C1)CC(n1ncc(N4CCN(c5ccccc5)CC4)c(Cl)c1=O)(C3)C2,9.94
7,CCCCCCOC(=O)C(C#N)c1nc2ccccc2nc1N1CCN(CC)CC1 (centres unmarked),-70.2
8,CC(Nc1cc(C)cc(C)c1)=[N+](C)CCNS(=O)(=O)c1ccc(Cl)cc1.[I-],-48.5
9,O=C(OCc1cccc([N+](=O)[O-])c1)c1ccc2ccccc2n1,7.33
10,N#CC[C@H](c1ccccc1)N1CCN(Cc2ccccc2)CCC1=O,-1.88
11,O=C(CC12CC3CC(CC(C3)C1)C2)N1CCCOC1,-3.81
12,Cc1cc(Nc2ccccc2O)c2ccccc2n1.Cl,-18.6
13,COC(=O)c1[nH]c2ccc(C)cc2c1NC(=O)CN1CCN(C(=O)c2ccccc2)CC1.Cl,-52.1
14,CC[C@H](C)/C=C(C)/C=C/C1=CC2=CC(=O)[C@]3(C)OC(=O)[C@@H](C(C)=O)[C@@H]3C2=CO1,4.65
15,C/C(=N\N1CCN(C2c3ccccc3-c3ccccc32)CC1)c1cccnc1,-2.47
16,O=C(O)c1ccccc1N/N=C/c1cc(Br)cc(Br)c1O,11.6
17,Oc1c(C(Nc2cccc(C(F)(F)F)c2)c2ccncc2)ccc2cccnc12 (centres unmarked),12.3
18,CCCOC(=O)CC1C(=O)NCCN1Cc1ccc(F)cc1 (centres unmarked),3.35
19,O=C(CSc1nnc(COc2cccc3cccnc23)o1)N1CCN(C(=O)c2ccco2)CC1,0.452
20,CC(=O)Nc1ccc2nc(-c3cccn3C)[nH]c2c1,12.8
21,Cc1ccc(N2CC(NC(=O)C(=O)c3c(C)[nH]c4ccccc34)CC2=O)cc1 (centres unmarked),-47.8
22,CCN1C(=O)C(CC(=O)Nc2ccc(OC)cc2)N(Cc2cccnc2)C1=S (centres unmarked),-2.39
23,Cc1ccccc1CN1CCC(CNC(=O)Nc2ccc(F)cc2F)CC1,-31.4

row,SMILES,"hERG current change (%, negative = inhibition) at 10uM [%]"
1,COCCNC(=O)C1CCN(Cc2cccc(OCc3ccccc3)c2)CC1,-12.2
2,CCN(CC)C(=O)C1CCN(Cc2ccc(OCc3ccccc3)cc2)CC1.O=C(O)C(=O)O,-48.7
3,CCN(CC)CCCN(C(C)=O)c1nc(-c2cc(OC)ccc2OC)cs1.Cl,-65.8
4,Cn1c(=O)n(C)c2cc(N3CCCCC3)c(NC(=O)c3cccc(Cl)c3)cc21,14.8
5,CC(C)NC(=O)c1ccccc1NC(=O)C1CC(=O)N(C(C)C)C1 (centres unmarked),42.9
6,CCN(CC)S(=O)(=O)c1ccc(N2CCOCC2)c(NS(=O)(=O)c2ccc(C(C)C)cc2)c1,-6.87
7,CSc1nnc(-c2sc3cc(Cl)ccc3c2Cl)n1C,0.137
8,Cc1ccc(OCC(=O)N(C)CC(=O)Nc2ccc(F)cc2)c([N+](=O)[O-])n1,-24.2
9,COc1ccc(NC(=O)c2cc(-c3cc(C)cc(C)c3O)n[nH]2)cc1Cl,-4.52
10,Cc1cccc(CNC(=O)c2ccc3c(c2)N(C)CCS3)c1,-59.4
11,CC1CC(C)CN(S(=O)(=O)c2cccc3nsnc23)C1 (centres unmarked),4.61
12,CCN(CC(=O)NC(c1ccccc1)c1ccccc1)Cc1nc2ccccc2c(=O)[nH]1,-32.4
13,O=C(CSc1nc(O)cc(=O)[nH]1)C1CC1,7.82
14,COc1cc2c(cc1OC)C(C)N(Cc1ccc3c(c1)OCO3)CC2 (centres unmarked),-3.76
15,Cc1ccc(N(C(=O)CNC(=O)c2ccco2)C(C(=O)NC2CCCC2)c2ccncc2)c(C)c1 (centres unmarked),14.6
16,CCOc1cc(S(=O)(=O)NC2CC(C)(C)NC(C)(C)C2)ccc1F,-9.91
17,CCN(CC)CCn1cnc2c1c(=O)n(CCOC(=O)c1cc(OC)c(OC)c(OC)c1)c(=O)n2C.Cl,-60.3
18,COc1ccccc1N1CCN(CC(=O)Nc2ccnn2C2CCCC2)CC1,3.01
19,O=c1[nH]c(=O)n(-c2ccccc2F)c(O)c1C=NCCC1=CCCCC1,25.6
20,Cc1ccc[n+](Cc2ccc([N+](=O)[O-])cc2)c1.[Br-],27.1
21,Cn1c(O)c(C=NC2CCN(Cc3ccccc3)CC2)c(=O)n(C)c1=O,-20.4
22,Cc1nnc(SCC(=O)N(Cc2ccccc2)C(C)C)n1-c1ccccc1,-5.28
23,COc1ccc(Nc2nccc(-c3ccc(C#N)cc3)n2)cc1,1.36

row,SMILES,"hERG current change (%, negative = inhibition) at 10uM [%]"
1,COc1ccccc1C1=NOC(C)(c2sc(-c3ccccc3)nc2C)C1 (centres unmarked),21.7
2,CCn1c(SCC(=O)N2CCCCC2C)nc2ccsc2c1=O (centres unmarked),-11.5
3,O=c1c2ccccc2ncn1-c1ccc(Cl)c(Cl)c1,-1.01
4,O=C(CN1C(=O)CSc2ccc(S(=O)(=O)N3CCCCC3)cc21)NCc1ccccc1Cl,-15.1
5,CCCc1c(C)nc(N2CCN(c3ccccc3OC)CC2)[nH]c1=O,25.2
6,CC(C(=O)OCC(=O)Nc1cccc(S(=O)(=O)N(C)C)c1)N1C(=O)c2ccccc2C1=O (centres unmarked),-82.8
7,CCC(C)(C)NC(=O)CN(C(=O)CNS(=O)(=O)c1ccccc1)c1ccc2c(c1)OCCO2,6.92
8,O=C(CN1C(=O)c2ccc([N+](=O)[O-])cc2C1=O)Nc1cc(S(=O)(=O)N2CCOCC2)ccc1Cl,-60.8
9,COc1ccc(N2CCN(C3CCCN(S(=O)(=O)c4ccccc4)C3)CC2)cc1 (centres unmarked),-31.1
10,O=C1CN(C(=O)COc2ccc(Cl)cc2Cl)c2ccccc2N1,14.2
11,CNC(=S)Nc1cc(S(=O)(=O)Nc2cc(Cl)ccc2Cl)ccc1N1CCCC1,-12.4
12,Cc1cc(C)nc(SC2CCOC2=O)n1 (centres unmarked),0.669
13,Cc1ccc(S(=O)(=O)N2CCN(C(=O)c3ccc(N4CCCCC4)c([N+](=O)[O-])c3)CC2)cc1,-10.2
14,O=C(C[n+]1ccc2ccccc2c1)c1ccc(NC(=O)c2ccccc2)cc1.[Br-],-0.135
15,Br.N=c1n(CC(=O)c2cccc([N+](=O)[O-])c2)c2ccccc2n1Cc1ccccc1,-17.9
16,COc1ccc(N2C(=O)C(CN3CCN(C)CC3)C2c2ccccc2)cc1 (centres unmarked),-16
17,COc1ccccc1N1CCN(C(=O)Nc2cccc(C)c2)CC1,-3.99
18,CC(=NCCN1CCN(C(C)=C2C(=O)c3ccccc3C2=O)CC1)C1=C(O)CC(C)(C)CC1=O,-50.5
19,CCCNC(=O)Nc1ccccc1C(=O)Nc1ccc(OC)cc1,2.77
20,COc1cc(Cl)ccc1NC(=O)COc1ccccc1C(=O)N1CCN(c2ccc(O)cc2)CC1,-53.9
21,O=C(CN1C(=O)NC2(CCCC2)C1=O)OCc1cc(=O)n2cc(Br)ccc2n1,0.0178
22,COc1ccc(C(CNC(=O)c2cccc(S(=O)(=O)NCc3ccccc3)c2)N2CCOCC2)cc1 (centres unmarked),-40
23,Cc1ccc2nc3c(cc(C(=O)NC4CCCCC4)c(=N)n3C3CCCCC3)c(=O)n2c1,-74.7

row,SMILES,"hERG current change (%, negative = inhibition) at 10uM [%]"
1,COc1ccc(CCN(C)Cc2ccc(OCc3ccccc3)c(OC)c2)cc1OC,-74.3
2,COc1ccc(CN(C)C(=O)C23CC4CC(CC(C4)C2)C3)c(OC)c1,-25
3,Cc1cccc(N2CCN(CC(=O)NCc3ccc(Cl)cc3)CC2)c1C,-29.2
4,O=C(c1cc([N+](=O)[O-])cc([N+](=O)[O-])c1)N1CCN(Cc2ccc3c(c2)OCO3)CC1,-58.2
5,COc1ccc(-n2cc(CNCCN3CCOC3=O)c(-c3ccccc3Cl)n2)cc1,-18.5
6,CCc1nn(CCCC(=O)NCc2cc(Br)ccc2OC)c(=O)c2cc3occc3n12,-2.73
7,O=C(Nc1ccc(-c2csnn2)cc1)C(Cl)(Cl)Cl,17.5
8,CC(=O)Cn1c(CN2CCN(C(=O)c3ccco3)CC2)nc2c1c(=O)n(C)c(=O)n2C,16
9,OCCCNc1ncnc2oc(-c3ccccc3)c(-c3ccccc3)c12,-13.2
10,O=C(NCCc1ccccn1)c1ccc(OC2CCN(CCc3ccccc3)CC2)cc1,-41.9
11,COc1cccc(CN2CCNC(=O)C2CC(=O)NCCCn2ccnc2)c1 (centres unmarked),37.2
12,CCN(CC)CCCNC(=O)c1cc(-c2ccccc2)c(N2CCCCC2)s1,-51.7
13,O=C(N/N=C\c1cccc(F)c1)c1ccc(-c2ccccc2)cc1,27
14,CCc1cccc2c(C(=O)C(NCCCOC)c3ccccc3)c[nH]c12 (centres unmarked),2.05
15,CC(=O)Nc1ccc(NC(=O)COc2ncnc3ccccc23)cc1,-7.63
16,COc1ccc(CCNCC(O)COc2c(C)cccc2C)cc1OC.O=C(O)C(=O)O (centres unmarked),6.84
17,CN1CCN(C(=O)/C(=C\c2cccs2)NC(=O)c2ccco2)CC1,-67.4
18,CN(C)CCNc1ncnc2sc(-c3ccccc3)cc12,-21.1
19,Cc1cc(/C=C(\C#N)C(=O)O)c(C)n1CCC(C)C,10.5
20,CN(C)S(=O)(=O)c1cccc(NC(=O)COC(=O)CCC(=O)c2ccc(F)cc2)c1,-36
